Reference: PubChem BioAssay
Results filed as inconclusive are left out. Active and inactive are the calls of the source. Unless noted, no stated cut-off is given here; in the data, active means inhibition above about 80%; inactive means the rest.

Columns and labels:
[1] = growth inhibition of DIPG glioma cells, dose response, cell-based, SU-DIPG-XVII, MIPE5.0, CellTiter-Glo, qHTS (AID 1347060; cut-off not given, nearly all actives have AC50 up to about 26 µM;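 on AC50: cells exposed to compound for 48 hours before viability readout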); conditions: SU-DIPG-XVII viability, CellTiter-Glo ATP luminescence
[2] = growth inhibition of DIPG glioma cells, dose response, cell-based, SU-DIPG-XIII, MIPE5.0, CellTiter-Glo, qHTS (AID 1347064; cut-off not given, nearly all actives have AC50 up to about 23 µM;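 on AC50: cells exposed to compound for 48 hours before the viability read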); conditions: SU-DIPG-XIII viability, CellTiter-Glo ATP luminescence
[3] = viability loss in pontine glioma line – cell-based, SU-DIPG-XXV, MIPE5.0, CellTiter-Glo, qHTS, dose response (AID 1347065; cut-off not given, nearly all actives have AC50 up to about 26 µM;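 further: cells exposed to compound for 48 hours before ATP readout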); conditions: CellTiter-Glo ATP luminescence
[4] = JHH-DIPG-1 glioma cell viability, MIPE5.0 library, CellTiter-Glo luminescence, qHTS (AID 1347067; cut-off not given, nearly all actives have AC50 up to about 26 µM;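 further: cells exposed to compound for 48 hours before readout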); conditions: JHH-DIPG-1 glioma viability, CellTiter-Glo ATP luminescence
[5] = SU-DIPG-XXV glioma cell viability, MIPE5.0 library, qHTS (AID 1347068; cut-off not given, nearly all actives have IC50 up to about 30 µM;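 on IC50: cells exposed to compound for 48 hours before viability readout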)
[6] = sensitizers of A549 cells to miR-34 induction, primary screen, imaging, A549 dox-inducible miR-34, nuclei and caspase counts (AID 1347080;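 active means compounds whose cell count with miR-34 switched on is under 0.7 times the count with it off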); conditions: A549 miR-34 inducible, Hoechst nuclei count, 48 h
[7] = survival rescue of mitochondrial mutant cells in low glucose, primary screen, MELAS cybrids, Rieske KO mouse fibroblasts, CellTiter-Glo (AID 1508586;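 active means mean z-score across replicates of 1.96 or higher in either the MELAS or the Rieske mutant cell line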;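 further: z relative to plate mean and SD of compound and empty wells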)
[8] = LFS_MB_P medulloblastoma growth inhibition, cell-based, chromothripsis tumors, cisplatin or BGB combos (AID 1671449); conditions: LFS_MB_P medulloblastoma cells;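 further: cells exposed for 96 hours; 0% = vehicle DMSO and 100% = killing by high DMSO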
[9] = HDN33 neuroblastoma growth inhibition, cell-based, chromothripsis tumors, cisplatin or BGB combos (AID 1671450); conditions: HDN33 neuroblastoma cells, stronger effect = higher value;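 further: cells exposed to compound for four days; 0% = vehicle DMSO and 100% = cell killing by high DMSO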
[10] = ICB984 medulloblastoma cell growth inhibition, synergistic combos for chromothripsis tumors, cisplatin or BGB combos (AID 1671451; call rule not given here;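 further: cells exposed for 96 hours before readout; 0% = vehicle DMSO and 100% = killing by high DMSO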); conditions: ICB984 medulloblastoma cells, drug combinations, stronger effect = higher value
[11] = LFS_MB_1R medulloblastoma cell growth inhibition, synergistic combos for chromothripsis tumors, cisplatin or BGB combos (AID 1671452); conditions: LFS_MB_1R medulloblastoma cells, stronger effect = higher value;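 further: cells exposed for 96 hours before readout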
[12] = HTB85 osteosarcoma cell growth inhibition, synergistic combos for chromothripsis tumors, BGB or cisplatin IC20 combos (AID 1671453); conditions: HTB85 osteosarcoma cells, drug combinations, stronger effect = higher value;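 further: cells exposed for 96 hours before readout; 0% = vehicle DMSO and 100% = high DMSO killing control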
[13] = CRL2098 osteosarcoma cell growth inhibition, synergistic combos for chromothripsis tumors, BGB or cisplatin IC20 combos (AID 1671454); conditions: CRL2098 osteosarcoma cells, drug combinations, stronger effect = higher value;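 further: cells exposed for 96 h before readout; 0% = vehicle DMSO and 100% = killing by high DMSO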
[14] = HD-MB03 medulloblastoma cell growth inhibition, synergistic combos for chromothripsis tumors, BGB or cisplatin IC20 combos (AID 1671455; in the data active means inhibition above about 83%;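 further: 0% = vehicle DMSO and 100% = high DMSO as cytotoxic control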); conditions: HD-MB03 medulloblastoma cells, stronger effect = higher value
[15] = UWB1.289 ovarian carcinoma cell growth inhibition, synergistic combos for chromothripsis tumors, BGB or cisplatin combos (AID 1671456); conditions: UWB1.289 ovarian carcinoma cells, stronger effect = higher value;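 further: cells exposed to compound for four days; 0% = vehicle DMSO and 100% = killing by high DMSO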
[16] = MDA-MB-436 breast carcinoma cell growth inhibition, synergistic combos for chromothripsis tumors, BGB or cisplatin combos (AID 1671458; call rule not given here;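 further: cells exposed for 96 hours; 0% = vehicle DMSO and 100% = killing by high DMSO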); conditions: MDA-MB-436 breast carcinoma growth inhibition, drug combinations, stronger effect = higher value
[17] = growth inhibition of BT084 medulloblastoma cells, cell-based, ICGC_MB145, cisplatin and BGB IC40 combos (AID 1671461); conditions: drug combinations, stronger effect = higher value;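 further: cells exposed to drugs for 96 hours; 0% = vehicle DMSO and 100% = high DMSO full killing control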
[18] = growth inhibition of RCMB18 medulloblastoma cells, cell-based, cisplatin and BGB IC40 combos (AID 1671462); conditions: stronger effect = higher value;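 further: cells exposed to compound for four days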
[19] = growth inhibition of CRL1545 osteosarcoma cells, cell-based, cisplatin and BGB IC20 combos (AID 1671464); conditions: stronger effect = higher value;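 further: cells exposed to compound for 96 hours before readout; 0% = vehicle DMSO and 100% = high DMSO killing control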
[20] = stronger effect = lower value, cell number ratio, induced over uninduced
[21] = measured here: relative caspase fold change +Dox/-Dox
[22] = measured here: total cells with miR-34 induction, stronger effect = lower value
[23] = measured here: total cells without miR-34 induction
[24] = measured here: combination with BGB IC40, at 0.05 µM
[25] = measured here: with BGB IC20 combination, at 0.5 µM
[26] = measured here: with cisplatin IC20 combination, at 0.5 µM
[27] = measured here: combination with cisplatin, at 0.5 µM

CCOC(=O)CCNc1cc(N2CCc3ccccc3CC2)nc(-c2ccccn2)n1
AC50 [1]: 2.95 µM (active)
AC50 [2]: 3.32 µM (active)
AC50 [3]: 14.8 µM (active)
AC50 [4]: 5.25 µM (active)
IC50 [5]: 8.33 µM (active)
fold change [6, 20]: 0.698 (active)
fold change [6, 21]: 1.37
cell count [6, 22]: 3830
cell count [6, 23]: 5480
z-score ([7]; MELAS cybrid survival, CellTiter-Glo 48 h, stronger effect = higher value): -0.444 (inactive)
z-score ([7]; Rieske KO mouse fibroblast survival, CellTiter-Glo 72 h): -0.225

CN(C)C/C=C/C(=O)Nc1ccc(C(=O)Nc2cccc(Nc3ncc(Cl)c(-c4c[nH]c5ccccc45)n3)c2)cc1
AC50 [1]: 0.263 µM (active)
AC50 [2]: 0.209 µM (active)
AC50 [3]: 0.209 µM (active)
AC50 [4]: 0.263 µM (active)
IC50 [5]: 0.295 µM (active)
inhibition ([8]; at 0.5 µM, stronger effect = higher value): -12.9% (inactive)
inhibition ([8]; measured here: combination with BGB IC20, at 0.005 µM): -29.1%
inhibition ([8]; measured here: combination with BGB IC40, at 0.005 µM): -64.8%
inhibition [8, 24]: 7.86%
inhibition ([8]; measured here: combination with cisplatin, at 0.5 µM, stronger effect = higher value): -42.5%
inhibition ([8]; measured here: combination with cisplatin, at 5 µM, stronger effect = higher value): 89.6%
inhibition ([9]; BGB combo, at 5 µM): 97.3%
inhibition ([9]; at 0.5 µM): 42.9% (inactive)
inhibition ([9]; cisplatin combo, at 5 µM): 98.3%
inhibition [9, 25]: 43.5%
inhibition [9, 26]: 38.3%
inhibition ([9]; single agent, at 5 µM): 98.9%
inhibition ([10]; BGB IC20 combo, at 0.005 µM): 97.6%
inhibition ([10]; BGB IC40 combo, at 0.005 µM): 98.3%
inhibition ([10]; BGB IC40 combo, at 0.05 µM): 102%
inhibition ([10]; at 0.5 µM): -27.1% (inactive)
inhibition ([10]; cisplatin combo, at 0.05 µM): 102%
inhibition ([10]; cisplatin combo, at 0.5 µM): -38.3%
inhibition ([10]; cisplatin combo, at 5 µM): 33.8%
inhibition ([10]; measured here: 5 uM single agent, at 5 µM): 11.6%
inhibition ([11]; at 0.5 µM): 103% (active)
inhibition [11, 24]: 23.8%
inhibition [11, 27]: 101%
inhibition ([11]; measured here: combination with cisplatin, at 5 µM): 97.5%
inhibition ([12]; at 0.5 µM): 91.8% (active)
inhibition ([12]; measured here: with BGB IC20, at 0.5 µM): 89.2%
inhibition ([12]; measured here: with BGB IC20, at 5 µM): 99.9%
inhibition ([12]; measured here: with cisplatin IC20, at 0.5 µM): 92.7%
inhibition ([12]; measured here: with cisplatin IC20, at 5 µM): 99.8%
inhibition ([12]; single agent, at 5 µM): 100%
inhibition ([13]; at 0.5 µM): 41.6% (inactive)
inhibition ([13]; measured here: combination with BGB at IC20, at 0.5 µM): 72.6%
inhibition ([13]; measured here: combination with cisplatin at IC20, at 0.5 µM): 29.6%
inhibition ([14]; at 0.5 µM): 64.6% (inactive)
inhibition ([14]; measured here: combo with BGB at IC20, at 0.5 µM): 57.2%
inhibition ([14]; measured here: combo with cisplatin at IC20, at 0.5 µM): 71.3%
inhibition ([15]; at 0.5 µM): 74.6% (inactive)
inhibition ([15]; measured here: inhibition with BGB combination, at 0.05 µM): 9.81%
inhibition ([15]; measured here: inhibition with cisplatin combination, at 0.05 µM): 0.164%
inhibition ([16]; at 0.5 µM): 57.8% (inactive)
inhibition ([16]; measured here: BGB combination, at 0.5 µM): 51.4%
inhibition ([16]; measured here: BGB combination, at 5 µM): 40.9%
inhibition ([16]; measured here: cisplatin combination, at 0.5 µM): 50.4%
inhibition ([16]; measured here: cisplatin combination, at 5 µM): 69.8%
inhibition ([17]; at 0.5 µM): 32.3% (inactive)
inhibition ([17]; cisplatin combination, at 0.5 µM): 10%
inhibition ([17]; cisplatin combination, at 5 µM): 35.4%
inhibition ([17]; measured here: BGB IC40 combination 0.05 uM, at 0.05 µM): 15.5%
inhibition ([17]; single agent, at 5 µM): 89%
inhibition ([18]; at 0.5 µM): 66.8% (inactive)
inhibition ([18]; cisplatin combo, at 5 µM): 71.7%
inhibition ([18]; measured here: BGB IC40 combination, at 0.05 µM): 52.8%
inhibition [18, 27]: 69.4%
inhibition ([18]; single agent, at 5 µM): 89.7%
inhibition ([19]; at 0.5 µM): 80.7% (active)
inhibition [19, 25]: 72.6%
inhibition [19, 26]: 84.4%
inhibition ([19]; single agent, at 0.05 µM): -55.9%
inhibition ([19]; single agent, at 5 µM): 99.8%

CCCc1c(OCCCOc2ccc(OCC(=O)O)cc2)ccc(C(C)=O)c1O
outcome [1]: inactive
outcome [2]: inactive
outcome [3]: inactive
outcome [4]: inactive
outcome [5]: inactive
fold change [6, 20]: 0.974 (inactive)
fold change [6, 21]: 1.33
cell count [6, 22]: 9670
cell count [6, 23]: 9930
